{
  "source": "PubChem BioAssay AID1159580",
  "about": "(chemical genetic matrix, 2015)",
  "test": "chemical genetic growth profiling, strain panel (AID 1159580);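 note: tested at 20 µM; growth read once vehicle control cultures reached saturation at 30 °C; 1 = growth at the plate median or of vehicle wells; lower values mean less growth of the strain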",
  "conditions": "S. cerevisiae deletion strains, growth OD",
  "note": "The campaign covered roughly 5,500 compounds. About 2,000 (36%) were called active. About 18% were inconclusive and are not listed. The list shows a part of the results. Values without a mark were called inactive. Cut-off read from the data, not from the text of the source: active = normalized growth mostly below about 0.91 (no sharp cut-off); inconclusive = no clear call, values can overlap the other calls; inactive = mostly above about 0.92.",
  "data": [
    {"smiles": "O=C(c1ccccc1)c1cc2c(cc1Br)OCCO2", "values": [
      {"measurement": "normalized growth", "setting": "locus YAL013W, strain DEP1, stronger effect = lower value", "value": "0.908 (active)"},
      {"measurement": "normalized growth", "setting": "locus YBR229C, strain ROT2, stronger effect = lower value", "value": 0.953},
      {"measurement": "normalized growth", "setting": "locus YDL101C, strain DUN1, stronger effect = lower value", "value": "0.897 (active)"},
      {"measurement": "normalized growth", "setting": "locus YDL134C, strain PPH21, stronger effect = lower value", "value": 0.942},
      {"measurement": "normalized growth", "setting": "locus YDR150W, strain NUM1, stronger effect = lower value", "value": 0.927},
      {"measurement": "normalized growth", "setting": "locus YEL061C, strain CIN8, stronger effect = lower value", "value": "0.904 (active)"},
      {"measurement": "normalized growth", "setting": "locus YGR078C, strain PAC10, stronger effect = lower value", "value": "0.922 (active)"},
      {"measurement": "normalized growth", "setting": "locus YHR030C, strain SLT2, stronger effect = lower value", "value": "0.304 (active)"},
      {"measurement": "normalized growth", "setting": "locus YHR087W, strain rtc3, stronger effect = lower value", "value": 0.989},
      {"measurement": "normalized growth", "setting": "locus YJR043C, strain POL32, stronger effect = lower value", "value": "0.906 (active)"},
      {"measurement": "normalized growth", "setting": "locus YJR075W, strain HOC1, stronger effect = lower value", "value": 0.93},
      {"measurement": "normalized growth", "setting": "locus YKL190W, strain CNB1, stronger effect = lower value", "value": "0.845 (active)"},
      {"measurement": "normalized growth", "setting": "locus YLR039C, strain RIC1, stronger effect = lower value", "value": "0.486 (active)"},
      {"measurement": "normalized growth", "setting": "locus YLR058C, strain SHM2 (second series), stronger effect = lower value", "value": 0.956},
      {"measurement": "normalized growth", "setting": "locus YLR085C, strain ARP6, stronger effect = lower value", "value": "0.419 (active)"},
      {"measurement": "normalized growth", "setting": "locus YLR262C, strain YPT6, stronger effect = lower value", "value": "0.524 (active)"},
      {"measurement": "normalized growth", "setting": "locus YML094W, strain GIM5, stronger effect = lower value", "value": "0.852 (active)"},
      {"measurement": "normalized growth", "setting": "locus YMR219W, strain ESC1, stronger effect = lower value", "value": 0.952},
      {"measurement": "normalized growth", "setting": "locus YMR263W, strain SAP30, stronger effect = lower value", "value": 0.921},
      {"measurement": "normalized growth", "setting": "locus YNL153C, strain GIM3, stronger effect = lower value", "value": "0.91 (active)"},
      {"measurement": "normalized growth", "setting": "locus YNL298W, strain CLA4 (second series), stronger effect = lower value", "value": "0.7 (active)"},
      {"measurement": "normalized growth", "setting": "locus YNL322C, strain KRE1, stronger effect = lower value", "value": 0.955},
      {"measurement": "normalized growth", "setting": "locus YNR030W, strain Alg12, stronger effect = lower value", "value": "0.811 (active)"},
      {"measurement": "normalized growth", "setting": "locus YPL055C, strain LGE1, stronger effect = lower value", "value": 0.845},
      {"measurement": "normalized growth", "setting": "locus YPL241C, strain CIN2, stronger effect = lower value", "value": "0.823 (active)"},
      {"measurement": "normalized growth", "setting": "locus YPR135W, strain CTF4, stronger effect = lower value", "value": "0.445 (active)"}
    ]}
  ]
}
